Measurements as given in PubChem BioAssay AID492992 (Johns Hopkins Ion Channel Center, 2010).
The whole screen tested about 4,900 compounds, of which about 2,100 (43%) were called active.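 Rule for the calls: active = thallium signal inhibited by more than 5 SD of the compound-free buffer control wells, on both duplicate plates; inactive = the rest.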 So high a share suggests a set chosen from earlier hits. Not all results are given here.

These compounds were tested against Potassium channel subfamily K member 9 (Homo sapiens) (UniProt Q9NPC2) (assay: blockers of human TASK-3 (KCNK9) channel – HEK293 cells, thallium flux, duplicate, confirmation (AID 492992;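 for inhibition: 0% = assay buffer control wells without compound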)). Conditions: FluxOR thallium flux fluorescence, at 10 µM; active compounds read high.
Potassium channel subfamily K member 9 (Homo sapiens), sequence (Q9NPC2 whole entry, looked up): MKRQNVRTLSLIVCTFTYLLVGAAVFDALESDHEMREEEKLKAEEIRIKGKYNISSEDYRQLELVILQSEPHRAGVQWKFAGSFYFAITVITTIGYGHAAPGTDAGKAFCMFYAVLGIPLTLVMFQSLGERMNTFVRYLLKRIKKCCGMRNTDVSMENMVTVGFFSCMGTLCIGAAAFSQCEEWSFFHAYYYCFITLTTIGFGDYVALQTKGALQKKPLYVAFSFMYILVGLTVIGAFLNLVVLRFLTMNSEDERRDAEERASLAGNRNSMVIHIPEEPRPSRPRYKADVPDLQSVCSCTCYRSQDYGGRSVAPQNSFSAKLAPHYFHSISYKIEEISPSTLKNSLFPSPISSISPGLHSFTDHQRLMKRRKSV
c1ccc(C(c2ccccc2)N2CCN(Cc3nnnn3C3CCCCC3)CC2)cc1 was tested, and the inhibition was 34.5% (active).
In the case of CSc1cccc(NC(=S)N(C(C)C)C(C)c2ccccn2)c1 (configuration not stated), the inhibition was 66.5% (active).
Fc1cccc(Cl)c1CSc1ccc(-c2ccco2)nn1 was tested, and the inhibition was 67% (active).
With O=[N+]([O-])/C=C/c1ccc2c(ccn2Cc2ccccc2)c1 the inhibition was “inactive”.
In the case of CCN(C(=O)COc1ccc(C(=O)c2ccccc2)cc1)c1ccccc1, the inhibition was 40% (active).
For COCCNc1cc(-c2ccccc2)nc2cc(-c3cccc(F)c3)nn12, the inhibition was 53.5% (active).
With Cc1[nH]c2ccccc2c1CCN(Cc1cccs1)C(=S)NC(C)(C)C the inhibition was “inactive”.
For COc1ccc(CCNC(=O)c2ccccc2OCc2ccccc2)cc1, the inhibition was 64% (active).
With Cc1ccc(CN(N=Nc2nonc2N)c2nonc2N)c(C)c1 the inhibition was 68.5% (active).
COc1ccccc1NC(=O)CSc1nc2sc(C)c(C)c2c(=O)n1Cc1ccco1 was tested, and the inhibition was 48.5% (active).
Cc1onc(-c2ccc(Cl)cc2)c1-c1ccnn1S(=O)(=O)c1ccc(Cl)cc1 was tested, and the inhibition was “inactive”.
COc1ccc(NC(=O)CN(C)CC(=O)Nc2cccc(C(F)(F)F)c2)cc1 was tested, and the inhibition was 44.5% (active).
For COc1cccc2sc(NNC(=O)c3nc4ccccc4s3)nc12, the inhibition was “inactive”.
COc1ccc(C(=O)NN2C(=O)C3C(c4ccccc4)C=CC(c4ccccc4)C3C2=O)cc1 (configuration not stated) was tested, and the inhibition was “inactive”.
O=C(Oc1ccc(Br)cc1C(=S)N1CCOCC1)c1cccc([N+](=O)[O-])c1 was tested, and the inhibition was 50% (active).
With CCOC(=O)c1c(NC(=O)CCCN2CCOCC2)sc2c1CC(C)(C)OC2 the inhibition was “inactive”.
With CCOC(=O)C(C)n1cnc2scc(-c3ccc(C)c(C)c3)c2c1=O (configuration not stated) the inhibition was “inactive”.
In the case of CCOc1ccc(C(C)C)cc1S(=O)(=O)n1nc(C)cc1C, the inhibition was 33% (active).
CCOc1ccc(OCc2ccc(C(=O)Nc3cccc(C)n3)o2)cc1 was tested, and the inhibition was “inactive”.
With Cc1cc(C)cc(OCC(=O)Nc2cc(NC(=O)COc3cc(C)cc(C)c3)cc(C(=O)O)c2)c1 the inhibition was “inactive”.
With COc1cccc(OC)c1C(=O)Nc1sc2c(c1C(N)=O)CCCC2 the inhibition was 33% (active).
With CCOC(=O)C(C)Sc1nc2ccccc2c(=O)n1CC1CCCCC1 (configuration not stated) the inhibition was 40.5% (active).
With Cc1ccc(-c2csc(NCCc3nc4cc(Cl)c(Cl)cc4n3CCOCCO)n2)cc1 the inhibition was 54% (active).
For CC(C)(C)NC(=O)NC(=O)CN1CCC(Cc2ccccc2)CC1, the inhibition was “inactive”.
With O=c1cc(CN2CCN(c3cccc(Cl)c3)CC2)c2cc3c(cc2o1)CCCC3 the inhibition was “inactive”.
With COc1cccc(-c2nn(C)c3sc(C(=O)N4CCN(c5ccccc5)CC4)cc23)c1 the inhibition was “inactive”.
For COc1cccc(C(=O)NCCSc2ccc(Br)cc2)c1, the inhibition was “inactive”.
CCCOc1ccc2c3c(c(=O)oc2c1OCCC)CCC3 was tested, and the inhibition was 66.5% (active).
With O=C(COC(=O)c1c2c(nc3ccccc13)CCCC2)c1ccc(Br)s1 the inhibition was “inactive”.
With CCN(CC)C(=O)CC1(c2ccccc2OC)CCOC(C(C)C)C1 (configuration not stated) the inhibition was 36.5% (active).
For COc1ccc(C(=O)C2CCCN(C(=O)c3ccc(OC)o3)C2)c(C)c1 (configuration not stated), the inhibition was “inactive”.
In the case of CCc1nnc(NS(=O)(=O)c2ccc(NC(=S)NC(=O)/C=C/c3cccs3)cc2)s1, the inhibition was “inactive”.
In the case of Cc1ccc(NC(=O)c2cc([N+](=O)[O-])ccc2Cl)c(O)c1, the inhibition was 58.5% (active).
In the case of COc1ccc(C(C)=O)cc1COc1ccc(Cl)c(C)c1, the inhibition was 46% (active).
With CC1CCN(C(=O)c2ccc(CSc3ccc(Cl)cc3)cc2)CC1 the inhibition was “inactive”.
For O=C1c2ccccc2S(=O)(=O)N1CC(O)Cn1c2ccccc2c2ccccc21 (configuration not stated), the inhibition was 28% (active).
O=C(Nc1ccc(S(=O)(=O)N2CCCCC2)cc1)C1CCN(C(=O)c2ccc(F)cc2)CC1 was tested, and the inhibition was “inactive”.
In the case of C[C@@]12C(=O)N(c3cccc(Br)c3)C(=O)N1[C@H](c1ccc(Cl)cc1)[C@@H]1C(=O)N(C3CCCCC3)C(=O)[C@@H]12, the inhibition was “inactive”.
In the case of Cc1ccc(C(=O)c2c(NC(=O)c3ccncc3)sc3c2CCCC3)cc1, the inhibition was “inactive”.
With Cc1cccc(NC(=O)CN2CCCN(S(=O)(=O)c3ccc(Br)s3)CC2)c1 the inhibition was “inactive”.
For O=C(COC(=O)c1ccccc1)Nc1ccccc1Sc1ccccc1, the inhibition was 35% (active).
CC(C)(C)C1CCC(C(=O)NCC(c2cccs2)N2CCOCC2)CC1 (configuration not stated) was tested, and the inhibition was “inactive”.
CCc1cccc(C)c1N(C(=O)Cn1c(CO)nc2ccccc21)C(C)COC (configuration not stated) was tested, and the inhibition was 37.5% (active).
For CCOC(=O)CSc1nc2c(sc(=S)n2CCc2ccccc2)c(=O)n1Cc1ccco1, the inhibition was 29.5% (active).
In the case of Cc1ccc(OS(=O)(=O)c2ccc(-c3csc(C)n3)s2)c(C)c1, the inhibition was “inactive”.
O=[N+]([O-])c1ccc(N2CCN(CC(O)COc3ccccc3)CC2)cc1 (configuration not stated) was tested, and the inhibition was “inactive”.
In the case of CCOC(=O)N/N=C/c1cn(Cc2ccccc2Cl)c2ccccc12, the inhibition was “inactive”.
With CCCCCCCCCCOC(=O)Cn1c(COc2ccc(C)cc2)[n+](C)c2ccccc21 the inhibition was 65% (active).
For CCOc1ccc(C2c3[nH]c4ccccc4c3CCN2Cc2cccn2-c2ncccn2)cc1 (configuration not stated), the inhibition was 35% (active).
In the case of Cc1ccc(OCc2cc(C(=O)N(C)CCc3ccccc3)no2)cc1C, the inhibition was “inactive”.
With Cc1cccc(N(C)C(=O)CN2C(=O)COc3ccc(S(=O)(=O)N4CCCCCC4)cc32)c1 the inhibition was “inactive”.
In the case of CCC/C=C(\CCC)C(NC(=O)Cc1ccccc1)c1ccc(C(=O)OC)cc1 (configuration not stated), the inhibition was 67% (active).
Cc1ccc(C(=O)/C=C/c2c(C)nn(-c3ccccc3)c2Cl)cc1 was tested, and the inhibition was “inactive”.
For CCOC(=O)c1c(NC(=O)CSc2cn(CC)c3ccccc23)sc2c1CCC2, the inhibition was “inactive”.
With O=C(CC(NC(=O)c1ccccc1)c1ccccc1)Nc1ccc(F)c(F)c1 (configuration not stated) the inhibition was “inactive”.
With CN(C)S(=O)(=O)N1CCC(Oc2cccc(C(=O)NCCCC3CCCC3)c2)CC1 the inhibition was 62% (active).
COc1ccc(-c2nc(CCNC(=O)c3ccc(Br)o3)cs2)cc1 was tested, and the inhibition was 28.5% (active).
COc1ccccc1C(c1nnnn1C(C)(C)C)N1CCN(Cc2ccccc2)CC1 (configuration not stated) was tested, and the inhibition was 76% (active).
With CCOc1ccc(CN(Cc2ccco2)C(c2cccs2)c2nnnn2C(C)(C)C)cc1 (configuration not stated) the inhibition was 60.5% (active).
CC1=NN(c2cccc(Cl)c2)C(=O)C12CC(C)=C(C)CS2 (configuration not stated) was tested, and the inhibition was 45.5% (active).
In the case of COc1cc(Cl)c(S(=O)(=O)N2CCN(Cc3ccc4c(c3)OCO4)CC2)cc1Cl, the inhibition was “inactive”.
With O=C(Nc1ccc2c(c1)CCC2)c1cccc(S(=O)(=O)Nc2ccccc2Cl)c1 the inhibition was “inactive”.
